Consider 69 sequences from PubChem BioAssay AID1508600 (Functional Genomics Laboratory (NCATS/FGL), 2020).

The whole screen tested about 53,000 sequences, of which about 3,700 (7%) were called active. This excerpt belongs to a sample that is enriched for actives. Values without a mark were called inactive.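 How the source made its calls: active means gene knockdowns whose robust z-score for IL-1 alpha signal is at least 2 or at most -2, so actives lie on both sides; inactive means the rest.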

This assay is described as follows: Components of the Cytosolic LPS Sensing Pathway: Gene Identification via Genome-wide siRNA Screen.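 Further: robust z of the log signal after scaling to non-targeting control siRNA wells of the plate.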 Conditions: RAW264.7 macrophages, IL-1a HTRF, actives lie on both sides, screened at 100 nM (by protocol), cells primed 5 h with Pam3CSK4 first. The gist of the method: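 Knockdown: 100 nM siRNA, 48h, RAW264.7. Stimulation: Pam3CSK4 5 h, then LipidA via TransIT-TKO 24 h. Output: supernatant IL-1a HTRF, negative-control-normalized, log robust z-score; viability by CellTiter-Glo.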
Turning to GGAAGCAUGCAAUGAUAUUTT against 4933431E20Rik, the z-score was -2.31 (active).

Take GGAGGUAGGAAUAUGACUUTT against Klrb1c: the z-score was 0.0825.

As to GGAACAAGUGGCUGAAGAUTT against Cyp11b2, the z-score is 0.566.

For GGCCAUCCAAGCAUGAGUUTT against Rbfa, the z-score was 1.37.

GGUGAUCAACAAUGGCAAUTT against Clec4a3: the z-score was 1.26.

For the sequence GCGGUCACGUGUGAUGGAUTT against Zfp653, the z-score is 3.98 (active).

As for GGUACUCUGUGGAUAUCCCTT against Rpl27, the z-score is -0.224.

Take GGGCAAGAUGGUCAGUAGATT against Tpt1: the z-score was 0.627.

On to GCAAUCUCUCCUUUUGUGATT against Olfr1128, for which the z-score was 0.426.

In the case of GGAGAAGGUUCACUCUGAUTT against Traf1, the z-score is -0.666.

On to GACGAUCAAGAUAUGAUGGTT against Olfr196, for which the z-score is 0.259.

In the case of GCCCGUAUAGGUAUUGGUCTT against Mpg, the z-score is 2.06 (active).

Regarding GGAUGAACACUGUUACAAATT against Tusc3, the z-score was 0.352.

Regarding GGGAGAAGGUGGAAAUACUTT against Hdgfl3, the z-score was 1.63.

Turning to GGCCUUGAAAGCCAUUGGUTT against Kmo, the z-score was -0.728.

With GGACUAUAUGAGAUAAACUTT against Pask, the z-score is 0.371.

As to CCCAACAACCAACUAUUUUTT against Kcna1, the z-score is 3.36 (active).

Regarding GGCAGAGGAAAUCAUGAAGTT against Clpp, the z-score was -1.05.

Consider GGCUUUGAGAGUUUGUCACTT against 2410004B18Rik, for which the z-score is -1.62.

In the case of GGAAAUCGAGGUUACAAGUTT against Isy1, the z-score is -2.64 (active).

With GGAGGUCCCUUCUUCAGCUTT against Zfp410, the z-score was -1.19.

For “GGCCACAGAUCUUCUGGUGTT against Calml4”, the z-score was 1.08.

On to GCCUGUAAGGAGAAUCAGCTT against Car4, for which the z-score is 0.684.

Consider GGGUUCAAGAGAUGAUAUUTT against Usp11, for which the z-score is 0.245.

As for GCUCAGUUUAUACCAAAAUTT against Api5, the z-score is -2.31 (active).

As to GUUCUUUUUCUUCGGUUCCTT against Olfr1020, the z-score is 0.769.

For GCAACAAAAGGCCUAAUCATT against 4930550C14Rik, the z-score was -1.74.

Take GGAAAAUCUGGAGUUCUUCTT against Npas1: the z-score was 1.3.

As to CCUAAAUUAGUAGGACGGUTT against Cdkn1a, the z-score is 0.675.

In the case of GGUAGAUCAUGGCCAUCCUTT against Ntf5, the z-score was 2.04 (active).

Regarding GGGUCUACAAUCACCAGACTT against Wnt10a, the z-score was 1.15.

With GGAUAACUCACAAGAGUCUTT against Zdhhc16, the z-score was -0.296.

In the case of GGAACAUUCUCUCCUUAUGTT against Ctps, the z-score is -0.168.

Turning to GGGAACUGCACAAUACAAATT against Ccdc122, the z-score was 1.91.

With GGAGUUUUGAAUAAACCAATT against Tmc7, the z-score is -0.2.

As for CCACUGCACUGUAAAUCAATT against Glrx5, the z-score is -1.41.

Regarding GGAAGAAAUAGAGUUUUACTT against Ephx2, the z-score was 3.42 (active).

As for GGUUUAUGAGCUCUACGCCTT against Tmem11, the z-score was -0.843.

GGAAGAAGUAGCUAAAAACTT against Entpd4: the z-score was 0.488.

Turning to GGGUUGUGGCUGCUACUAUTT against Pira2, the z-score was 2.18 (active).

For GGAGAGUAACAAUUAUGAATT against Pcdha9, the z-score is 0.983.

GCUUUCCACCACGUACUGATT against Plekha6: the z-score was -0.0754.

As for CGUGGACUAAAAGUUUUCATT against Mmp12, the z-score is 3.63 (active).

With GGGAGCUAGCAAAAUCGGATT against Eif4g3, the z-score was 0.714.

Consider GCAUCUACUCCCUAUAGACTT against Nin, for which the z-score is 0.322.

On to GGAACAUCAUCAACCACUATT against Olfr911-ps1, for which the z-score is -1.53.

Regarding GCUUAGUCGGGAGAACUUUTT against Skp2, the z-score was 0.81.

Consider GGCCAUGAGGAAAACAAGATT against Coro7, for which the z-score was -1.01.

Take GGAAGUCAAGCAUAUUGCCTT against Sntb2: the z-score was 3.04 (active).

Take “GGUUUACUGGCCAAGAUGGTT against 4930579K19Rik”: the z-score is -0.327.

As to GCAGCUCAAUUAGAGUCCATT against Gart, the z-score was -0.11.

As for GGAGUUGUCUACCAAAGUUTT against Reep5, the z-score is 0.609.

For the sequence CCCGACCUCAACAUUUGUATT against Bmp2k, the z-score was -0.265.

Turning to GCCUGAAUUCCACUACUCGTT against Def8, the z-score was 0.551.

Regarding GGACUCCUAAUGAAUAAUCTT against Wee2, the z-score is 2.06 (active).

In the case of GGAUGUGAUGACUCAUUUUTT against Zbtb8os, the z-score was 0.976.

Take GGCUGCUCAAAAAGAACAUTT against Kif21b: the z-score was 0.645.

As for GGACUUGGAGUUUCGUAAATT against Lmnb1, the z-score is 2.92 (active).

As for GCUAAGUUUCACCCAAAGGTT against Dennd2c, the z-score was 1.42.

Take GGAGGUCCAUGUCCUGCUUTT against Mesp2: the z-score was 0.336.

As to GGGAUGAUUUUGAGAUUUUTT against Dmpk, the z-score is 2.74 (active).

In the case of GCUAAUUGUUCACUAAAGGTT against 1700029H14Rik, the z-score is 0.655.

Turning to CCCUGAGAAGGAUGCGAAATT against Mgat4b, the z-score was 0.44.

As for GGAUGUCUUUGUUCACCAGTT against Ybx2, the z-score is -0.267.

On to GGACAGAUUUUCACCAUUCTT against Slc1a4, for which the z-score is -0.593.

Consider GGAAACUGGAUCAAACCAUTT against Smarcd3, for which the z-score was -0.707.

For the sequence GGACUAGCAGUAAUAAAAGTT against Zdhhc9, the z-score was -2.37 (active).

In the case of GCCACAGGCCAAGAUCAUUTT against Pafah1b2, the z-score is -0.614.

On to GCCCAUGUGUAAUACAUUUTT against Prps1, for which the z-score was 0.789.
